Bioassay records deposited in PubChem BioAssay by Broad Institute.
Only some compounds are listed: those with a hit (about 3.1% of all), similar ones and a draw of the others.
RAD52 anneal inh: blocks human RAD52 DNA annealing; recombinant RAD52 DNA annealing, FRET fluorescence; 360,000 tested, 0.46% active; P43351; inhibition, % at 18.7 µM;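 active means every replicate showing at least 50% inhibition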
RAD54 branch: blocks human RAD54 Holliday junction branch migration. Q92698. FAM/BHQ fluorescence. inhibition, % at 10.4 µM. 360,000 tested, 0.14% active. AID 602329;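 active means mean normalized replicate activity at least 40 and at least half of replicates scoring 40 or more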;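 further: inhibitors cause a drop in the FAM fluorescence signal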
AF4-AF9 inh: MLL-AF4/AF9 protein interaction inhibition; P42568; AlphaScreen, biotin-AF4 peptide binding to FLAG-AF9; inhibition, % at 10 µM; 350,000 tested, 0.47% active; AID 651704;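 active means every replicate reaching a set inhibition limit, whatever the replicate mean, cut at about 25% in these data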
dFosB act: activators of mouse delta FosB homodimer; P13346; purified delta FosB, TAMRA-CDK5 oligo fluorescence polarization; percent of positive-control signal above neutral wells; activation, % at 25 µM; 340,000 tested, 0.99% active;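 active means mean activation above about 17%, with every replicate also reaching it, limit read from the data, passing the limit was not always enough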
INS-1E GSIS act: GLuc luminescence reporter in INS-1E cells, primary screen for activators of glucose-dependent secretion of insulin | AID 743287 | INS-1E GLuc reporter insulin secretion, 2-3 h | activation, % at 16.6 µM | 370,000 tested, 0.61% active;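 active means lowest replicate activation of at least 40%, so every replicate reaches that level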
DENV2 CPE: protects cells from dengue virus 2 cytopathic effect. AID 651640. DENV2-infected cells, cytopathic effect rescue, plate reader. 350,000 tested, 1.7% active. CPE inhibition, % at 9.99 µM; in the data active means CPE inhibition above about 20%, passing the limit was not always enough; tested in BHK-21 cells
Each line names hits and unclear results; the compound was inactive in the other large screens.

Cc1csc(/C(=N/OC(=O)c2ccco2)C(N)=O)n1	DENV2 CPE 35
COc1ccc(CC(=O)OCC(=O)c2ccc(OC)c(OC)c2)cc1	INS-1E GSIS act 41, DENV2 CPE 30
CCCCC[C@@H](/C=C/C1C(=O)C=C[C@H]1C/C=C\CCCC(=O)OC)OC(C)=O (stereo partly drawn)	INS-1E GSIS act 46, DENV2 CPE 25
OC(CN1CCN(c2ccccn2)CC1)Cn1c2ccc(Cl)cc2c2cc(Cl)ccc21 (stereo not drawn)	dFosB act inconclusive (no result: RAD52 anneal inh, AF4-AF9 inh, INS-1E GSIS act, DENV2 CPE)
COc1cc2c(c(OC)c1OC)[C@@]1(c3ccccc3)CCCC[C@H]1[C@@H]2NC(=O)C(F)(F)F	DENV2 CPE 24 (no result: RAD54 branch, AF4-AF9 inh, dFosB act)
O=C(CCCc1ccccc1)Nc1cccc([N+](=O)[O-])c1	DENV2 CPE 39.9
CN(C)Cc1csc(NC(=O)Nc2cccc(Cl)c2)n1	none (no result: dFosB act)
COc1ccc(/C=C2\SC(=O)N(CC(=O)Nc3ccccc3O)C2=O)cc1OC	none
C=CS(=O)(=O)c1ccc(Oc2ccc(S(=O)(=O)C=C)cc2)cc1	INS-1E GSIS act 83 (no result: RAD54 branch)
COc1cc2c(cc1OC)-c1cc(Nc3ccc(N(C)C)cc3)nc(=O)n1CC2	INS-1E GSIS act 79.1 (no result: RAD54 branch)
CCN(CC)CC(O)Cn1c2ccccc2c2ccccc21 (stereo not drawn)	none (no result: RAD52 anneal inh, AF4-AF9 inh, DENV2 CPE)
CNC[C@@H]1Oc2c(N)cccc2C(=O)N(C)C[C@@H]1C	none (no result: RAD52 anneal inh, RAD54 branch, AF4-AF9 inh, dFosB act, DENV2 CPE)
C/C(=N/Oc1nc(C)cc(C)n1)c1ccc(F)cc1	INS-1E GSIS act 64 (no result: RAD52 anneal inh, AF4-AF9 inh, DENV2 CPE)
CCSc1nnc(NC(=O)c2csc(C)c2)s1	INS-1E GSIS act 99 (no result: RAD52 anneal inh, AF4-AF9 inh, DENV2 CPE)
COc1ccc(N2c3ccccc3CN(Cc3ccccc3)[C@@H](C)[C@H]2Cc2c(C)cccc2C)cc1	none (no result: RAD54 branch, dFosB act)
NS(=O)(=O)c1ccc(Oc2ccc(S(N)(=O)=O)cc2)cc1	none (no result: RAD54 branch)
O=[N+]([O-])c1cc(Cl)ccc1NCCNc1ncc(C(F)(F)F)cc1Cl	INS-1E GSIS act 58 (no result: RAD52 anneal inh, RAD54 branch, AF4-AF9 inh, DENV2 CPE)
O=C(OCC(=O)c1c[nH]c2ccccc12)c1cccc([N+](=O)[O-])c1	DENV2 CPE 80
O=C(C1CCCC1)N1C[C@H]2[C@@H](c3ccccc31)[C@@H](CO)N2C(=O)c1cccnc1	none (no result: dFosB act)
COc1ccc(S(=O)(=O)Nc2ccc3c(c2)C(=O)N([C@@H](C)CO)C[C@@H](C)[C@H](CN(C)C(=O)CCCN(C)C)OCCCC[C@@H](C)O3)cc1	DENV2 CPE 31 (no result: dFosB act)
CN1C(=O)c2cc(NC(=O)Cc3ccccc3)ccc2OC[C@H]2O[C@@H](CC(=O)O)CC[C@@H]21	DENV2 CPE inconclusive (no result: dFosB act)
Cc1ccc(NC(=O)C2CC(=O)n3ncnc3N2)cc1 (stereo not drawn)	none
CCCOc1ccc(C(=O)OCCN(CC)CC)cc1N	RAD52 anneal inh 95.0 (no result: INS-1E GSIS act)
Fc1cccc(Nc2c3c(nc4ccccc24)CCC3)c1	none
COc1ccc(C)cc1NC(=O)C1CCN(S(=O)(=O)c2cccc3cccnc23)CC1	DENV2 CPE 27.7
CCC(=O)Nc1ccc2c(c1)OC[C@H](C)N(C(=O)CN(C)C)C[C@@H](C)[C@@H](OC)CN(C)C2=O	none (no result: dFosB act)
CCCC(=O)Nc1ccc2c(c1)OC[C@H](C)N(Cc1ccc(-c3ccccn3)cc1)C[C@@H](C)[C@@H](OC)CN(C)C2=O	none (no result: dFosB act)
CC[C@H](C)Cc1cn([C@@H](CCCN=C(NC(=O)OC(C)(C)C)NC(=O)OC(C)(C)C)C(=O)NCCCCCCCCCCC(=O)N2CCN(C(=O)OC(C)(C)C)CC2)nn1	dFosB act 33.0 (no result: RAD52 anneal inh, AF4-AF9 inh, INS-1E GSIS act, DENV2 CPE)
C[C@@H](O)C#Cc1cnc2c(c1)C(=O)N([C@@H](C)CO)C[C@H](C)[C@H](CN(C)Cc1cccc(F)c1)O2	none (no result: dFosB act)
Cc1ccc(-n2c(=O)c3sccc3n(CC(=O)NC3CCCC3)c2=O)cc1	dFosB act inconclusive
